These results are taken from the supplement of paper PMC9492666.

The structures appear in SMILES notation. Where a name gives a salt, the structure may show the parent alone.

Holding throughout (conditions): 72 h
Assay [1] relates to HCC1937. Briefly: relative cell viability, compound alone, vs DMSO (fraction of DMSO control); higher = less growth inhibition.
Assay [2] has as its system MDA-MB-231. The assay is described as above.
Assay [3] has as its system HCC1937. The assay is described as follows: relative cell viability, compound + RSL3, vs DMSO (fraction of DMSO control); higher = less growth inhibition.
Assay [4] relates to MDA-MB-231. The assay is described as above.
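For relative cell viability, compound + RSL3, vs DMSO in this document: breast cancer cell viability read out with the CCK-8 kit after co-treatment of each compound with the ferroptosis inducer RSL3.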
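For relative cell viability, compound alone, vs DMSO in this document: viability read out with the CCK-8 kit in 96-well plates, screening a set of 303 compounds acting on lipid metabolism targets.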

Consider `CC(C)(Oc1ccc(C(=O)c2ccc(Cl)cc2)cc1)C(=O)O` [Fenofibric acid], for which the relative cell viability in assay [1] was found to be 0.686; in assay [2], 0.842.

In the case of `CC(C)(Oc1ccc(C(=O)c2ccc(Cl)cc2)cc1)C(=O)O` [Choline Fenofibrate], the relative cell viability worked out at 0.928 in assay [1] and 1.07 in assay [2].

For `O=P(O)(O)OC(CO)CO` [β-Glycerol phosphate disodium salt pentahydrate], the relative cell viability in assay [1] turned out to be 0.636; in assay [2], 0.874.

`CN(CCOc1ccc(CC2SC(=O)NC2=O)cc1)c1ccccn1` (configuration not stated) [Rosiglitazone HCl]: the relative cell viability in assay [1] came out at 0.781; in assay [2], 0.947.

Turning to `CC(C)c1nc(N(C)S(C)(=O)=O)nc(-c2ccc(F)cc2)c1/C=C/[C@@H](O)C[C@@H](O)CC(=O)O` [Rosuvastatin], the relative cell viability in assay [1] worked out at 0.633; in assay [2], 0.871.

Take `Cc1ccc(/C=C2\SC(=S)N(CCCCCC(=O)Nc3ccc(C(=O)O)c(O)c3)C2=O)cc1`: the results for the relative cell viability in assay [1] and in assay [2] were 1.07 and 0.914, respectively.

On to `COc1ccc(-c2c[nH]c3nccc(-c4ccsc4)c23)c(OC)c1`, for which the relative cell viability in assay [1] is 0.993; in assay [2] it was 0.935.

`N=C(N)NCCC(=O)O` [3-Guanidinopropionic Acid]: the relative cell viability in assay [1] is 0.734; in assay [2] it was 0.94.

Consider `CN(C)C(=N)NC(=N)N` [Metformin], for which the relative cell viability was determined as 0.646 in assay [1] and 0.93 in assay [2].

For `C[C@@H](Nc1nc(N[C@H](C)C(F)(F)F)nc(-c2cccc(Cl)n2)n1)C(F)(F)F` [Vorasidenib], the relative cell viability is 0.708 in assay [1] and 0.914 in assay [2].

On to `COc1ccc(CN2CCC(c3ccc4nc(C(=O)N5CCN(Cc6ccc(C(F)(F)F)cc6)CC5)[nH]c4c3)CC2)cn1`, for which the relative cell viability in assay [1] came to 0.849; in assay [2] it was 0.795.

`CC(C)(C)c1ccc(-c2nc3ccccc3[nH]2)cc1`: the relative cell viability in assay [1] stood at 0.728; in assay [2], 0.612.

On to `CC(=O)N1CCN(c2ccc(OCC3COC(Cn4ccnc4)(c4ccc(Cl)cc4Cl)O3)cc2)CC1` (configuration not stated) [Ketoconazole], for which the results for the relative cell viability in assay [1] and in assay [2] were 1.3 and 0.897, respectively.

For `CCCCCCCCCCCCCCOc1ccc(C(=O)OCC(=O)N(C)CC(=O)OCC)o1` [Olumacostat Glasaretil], the values for the relative cell viability in assay [1] and in assay [2] were 0.812 and 0.863, respectively.

For `C=C(C)[C@@H]1CCC2=CC(=O)C[C@@H](C)[C@]2(C)C1` [Nootkatone], the relative cell viability in assay [1] came to 0.882; in assay [2], 1.02.

As to `COC(=O)c1sccc1S(=O)(=O)Nc1ccc(Nc2ccccc2)cc1OC`, the relative cell viability came to 0.795 in assay [1] and 0.871 in assay [2].

Turning to `CC1=C(C)C(=O)C(C(CCCCCC(=O)O)c2ccccc2)=C(C)C1=O` (configuration not stated) [Seratrodast], the relative cell viability in assay [1] came to 1.37; in assay [2], 0.809.

With `O=c1ccc2cc(O)c(O)cc2o1` [Esculetin], the relative cell viability in assay [1] was 0.673; in assay [2], 0.672.

On to `CC(=O)Oc1cc(C(F)(F)F)ccc1C(=O)O` [Triflusal], for which the relative cell viability was determined as 1.1 in assay [1] and 0.982 in assay [2].

For `CC(C)CCC[C@@H](C)[C@H]1CC[C@H]2[C@@H]3CC=C4C[C@@H](O)CC[C@]4(C)[C@H]3CC[C@]12C` [Cholesterol], the relative cell viability in assay [1] was 0.91; in assay [2], 1.01.

Consider `C[C@H](CCCC(C)(C)O)[C@H]1CC[C@H]2[C@@H]3CC=C4C[C@@H](O)CC[C@]4(C)[C@H]3CC[C@]12C` [25-Hydroxycholesterol], for which the relative cell viability in assay [1] is 0.982; in assay [2], 0.89.

With `CCN(CC)CCCC(C)Nc1c2ccc(Cl)cc2nc2ccc(OC)cc12` (configuration not stated) [Quinacrine dihydrochloride], the relative cell viability is 0.212 in assay [1] and 0.306 in assay [2].

As to `O=S(=O)(Nc1ccc(C(O)(C(F)(F)F)C(F)(F)F)cc1)c1cccs1`, the values for the relative cell viability in assay [1] and in assay [2] were 1.1 and 1.03, respectively.

Regarding `CN(C)C(=O)Nc1cccc(-c2ccc(N(C)C)cc2)c1` [Atglistatin], the relative cell viability in assay [1] worked out at 0.661; in assay [2] it was 0.83.

`O=C(Nc1cnccc1Cl)N1CCN(Cc2ccc3c(c2)OC(F)(F)O3)CC1` + COC(=O)c1ccc([C@H]2c3[nH]c4ccccc4c3C[C@H](C(=O)OC)N2C(=O)CCl)cc1 [RSL3]: the relative cell viability in assay [3] stood at 0.338; in assay [4] it was 0.568.

With `CC(C)c1c(C(=O)Nc2ccccc2)c(-c2ccccc2)c(-c2ccc(F)cc2)n1CC[C@@H](O)C[C@@H](O)CC(=O)O` [Atorvastatin Calcium], the relative cell viability in assay [1] is 0.657; in assay [2], 0.569.

Take `CCCCCCCCCCCCC/C=C/[C@@H](O)[C@@H](N)CO` + COC(=O)c1ccc([C@H]2c3[nH]c4ccccc4c3C[C@H](C(=O)OC)N2C(=O)CCl)cc1 [RSL3]: the relative cell viability in assay [3] amounted to 0.0823; in assay [4] it was 0.167.

For `Oc1ccc(/C=C/c2cc(O)cc(O)c2)cc1` [Resveratrol] + COC(=O)c1ccc([C@H]2c3[nH]c4ccccc4c3C[C@H](C(=O)OC)N2C(=O)CCl)cc1 [RSL3], the relative cell viability in assay [3] was determined as 0.63; in assay [4], 0.508.

In the case of `O=C(c1ccc(-c2nc3ccc(F)cc3o2)cc1)N1CCN(C(=O)C2(O)CC2)CC1`, the relative cell viability in assay [1] was 0.831; in assay [2] it was 0.918.

For the compound `c1cc(-c2cnn3cc(-c4ccc(OCCN5CCCCC5)cc4)cnc23)ccn1` [Dorsomorphin dihydrochloride], the relative cell viability was determined as 0.138 in assay [1] and 0.301 in assay [2].

Consider `CC1(C)C[C@H]2C3=CC[C@@H]4[C@@]5(C)CC[C@H](O)[C@@](C)(CO)[C@@H]5CC[C@@]4(C)[C@]3(C)C[C@H](O)[C@@]2(CO)[C@@H](O)[C@@H]1O` [Gymnemagenin] + COC(=O)c1ccc([C@H]2c3[nH]c4ccccc4c3C[C@H](C(=O)OC)N2C(=O)CCl)cc1 [RSL3], for which the relative cell viability amounted to 0.571 in assay [3] and 0.657 in assay [4].

As to `Cc1ccc(CN(CC(O)COc2cccc3[nH]ccc23)C(C)(C)C)cc1` (configuration not stated) + COC(=O)c1ccc([C@H]2c3[nH]c4ccccc4c3C[C@H](C(=O)OC)N2C(=O)CCl)cc1 [RSL3], the relative cell viability was determined as 0.357 in assay [3] and 0.804 in assay [4].

With `Cc1ccc(C)c(OCCCC(C)(C)C(=O)O)c1` [Gemfibrozil], the relative cell viability in assay [1] is 0.736; in assay [2], 0.783.

With `C=C[C@H]1CN2CC[C@H]1C[C@@H]2[C@@H](O)c1ccnc2ccc(OC)cc12` [Quinidine sulfate], the relative cell viability in assay [1] worked out at 0.803; in assay [2], 1.02.

`Oc1ccc(/C=C/c2cc(O)cc(O)c2)cc1` [Resveratrol]: the relative cell viability in assay [1] is 0.67; in assay [2], 0.755.

As for `CCCCCCCCCCOc1ccc(C(=O)Nc2cc(C(=O)NCCCC)ccc2SC)cc1`, the relative cell viability in assay [1] is 1.02; in assay [2], 1.06.

As to `CC[C@H](C)C(=O)O[C@H]1C[C@H](O)C=C2C=C[C@H](C)[C@H](CC[C@@H](O)C[C@@H](O)CC(=O)O)[C@H]21` [Pravastatin sodium], the values for the relative cell viability in assay [1] and in assay [2] were 0.918 and 0.964, respectively.

For `CC1(C)CC[C@]2(C(=O)O[C@@H]3O[C@H](CO)[C@@H](O)[C@H](O)[C@H]3O)CC[C@]3(C)C(=CC[C@@H]4[C@@]5(C)CC[C@H](O[C@@H]6O[C@H](C(=O)O)[C@@H](O)[C@H](O)[C@H]6O)C(C)(C)[C@@H]5CC[C@]43C)[C@@H]2C1` [Chikusetsusaponin IVa] + COC(=O)c1ccc([C@H]2c3[nH]c4ccccc4c3C[C@H](C(=O)OC)N2C(=O)CCl)cc1 [RSL3], the relative cell viability came out at 0.597 in assay [3] and 0.572 in assay [4].

Turning to `CC(C)[C@H](N=C(NS(=O)(=O)c1ccc(Cl)cc1)N1C[C@H](c2ccccc2)C(c2ccc(Cl)cc2)=N1)C(N)=O` + COC(=O)c1ccc([C@H]2c3[nH]c4ccccc4c3C[C@H](C(=O)OC)N2C(=O)CCl)cc1 [RSL3], the relative cell viability came to 0.551 in assay [3] and 0.45 in assay [4].

As to `Cc1nc2ccc(NCc3cccc(C(F)(F)F)c3)cc2n(CCNC(=O)CO)c1=O` + COC(=O)c1ccc([C@H]2c3[nH]c4ccccc4c3C[C@H](C(=O)OC)N2C(=O)CCl)cc1 [RSL3], the relative cell viability in assay [3] was 0.354; in assay [4] it was 0.567.

In the case of `CC(C)n1c(/C=C/C(O)CC(O)CC(=O)O)c(-c2ccc(F)cc2)c2ccccc21` (configuration not stated) [Fluvastatin sodium salt] + COC(=O)c1ccc([C@H]2c3[nH]c4ccccc4c3C[C@H](C(=O)OC)N2C(=O)CCl)cc1 [RSL3], the relative cell viability in assay [3] stood at 0.504; in assay [4] it was 0.547.

For `CS(=O)(=O)c1ccc(-c2nnc(/C=C/c3nnc(-c4ccc(C#N)cc4)o3)n2-c2ccccc2Cl)nc1`, the results for the relative cell viability in assay [1] and in assay [2] were 1.07 and 0.851, respectively.

As for `CCCCCCCCCc1ccc(B(O)O)cc1` [4-Nonylphenylboronic acid], the values for the relative cell viability in assay [1] and in assay [2] were 1.01 and 1.08, respectively.

As for `C[C@H]1N=C(N(C)C)N=C(N)N1` [Imeglimin hydrochloride] + COC(=O)c1ccc([C@H]2c3[nH]c4ccccc4c3C[C@H](C(=O)OC)N2C(=O)CCl)cc1 [RSL3], the relative cell viability was 0.504 in assay [3] and 0.647 in assay [4].

For the compound `O=C(OC(C(F)(F)F)C(F)(F)F)N1CCC(C(O)(c2ccc3c(c2)OCO3)c2ccc3c(c2)OCO3)CC1`, the relative cell viability in assay [1] is 1.06; in assay [2], 0.855.

With `Cc1nc(Nc2cnn(C3CCNCC3)c2)nc2c1N(C)C(=O)c1cc3ccccc3cc1N2C` + COC(=O)c1ccc([C@H]2c3[nH]c4ccccc4c3C[C@H](C(=O)OC)N2C(=O)CCl)cc1 [RSL3], the values for the relative cell viability in assay [3] and in assay [4] were 0.31 and 0.287, respectively.

`N=C(N)NC(=N)NCCc1ccccc1` [Phenformin hydrochloride]: the relative cell viability was found to be 0.76 in assay [1] and 0.868 in assay [2].

As to `CC(C)Cc1ccc([C@H](C)C(=O)O)cc1` [Dexibuprofen], the results for the relative cell viability in assay [1] and in assay [2] were 1.36 and 0.905, respectively.

As for `CC(C)(Oc1ccc(Cl)cc1)C(=O)O` [Clofibric acid] + COC(=O)c1ccc([C@H]2c3[nH]c4ccccc4c3C[C@H](C(=O)OC)N2C(=O)CCl)cc1 [RSL3], the relative cell viability is 0.956 in assay [3] and 0.603 in assay [4].

In the case of `CCc1ccc(N(CC(C)C)S(=O)(=O)c2ccc(OCC3CCOCC3)c(CO)c2)cc1`, the relative cell viability came to 0.954 in assay [1] and 0.939 in assay [2].

`CC(C)OC(=O)C(C(=O)OC(C)C)=C1SC=CS1` [Malotilate]: the values for the relative cell viability in assay [1] and in assay [2] were 0.686 and 0.828, respectively.

`CCCCCCCCCCCCCCOc1ccc(C(=O)OCC(=O)N(C)CC(=O)OCC)o1` [Olumacostat Glasaretil] + COC(=O)c1ccc([C@H]2c3[nH]c4ccccc4c3C[C@H](C(=O)OC)N2C(=O)CCl)cc1 [RSL3]: the figures for the relative cell viability in assay [3] and in assay [4] were 0.281 and 0.278, respectively.

On to `O=C(O)CCCc1cc2cc(Cl)ccc2n1S(=O)(=O)c1ccc2ncsc2c1` [Lanifibranor] + COC(=O)c1ccc([C@H]2c3[nH]c4ccccc4c3C[C@H](C(=O)OC)N2C(=O)CCl)cc1 [RSL3], for which the relative cell viability in assay [3] came out at 0.464; in assay [4], 0.786.

For `O=C(Nc1ccccc1)c1cc([N+](=O)[O-])ccc1Cl` + COC(=O)c1ccc([C@H]2c3[nH]c4ccccc4c3C[C@H](C(=O)OC)N2C(=O)CCl)cc1 [RSL3], the values for the relative cell viability in assay [3] and in assay [4] were 0.805 and 0.705, respectively.

As for `N#Cc1ccc(Oc2cccc(NC(=O)Nc3ccc(Cl)c(C(F)(F)F)c3)c2)cc1`, the relative cell viability in assay [1] amounted to 0.1; in assay [2], 0.276.

For `Cn1c2cc([S+](C)[O-])sc2c2cnn(Cc3cccc(N)c3)c(=O)c21` (configuration not stated), the relative cell viability in assay [1] turned out to be 0.688; in assay [2], 0.96.
